{"source": "paper PMC4336329", "about": "(PLoS ONE, 2015)", "note": "Hit rate of the full screen: of about 310,000 compounds, about 14,000 (4.5%) showed an effect of 50% or more. The effect is printed as a negative number. The entries come from a sample that favours strong results as a whole.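 Further: peak tail current of the secondary pulse compared with the same well before compound.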"}
{"molecular_target": "human ether-à-go-go-related gene (hERG) potassium channel (human, UniProt Q12809)", "sequence (Q12809 whole entry, looked up)": "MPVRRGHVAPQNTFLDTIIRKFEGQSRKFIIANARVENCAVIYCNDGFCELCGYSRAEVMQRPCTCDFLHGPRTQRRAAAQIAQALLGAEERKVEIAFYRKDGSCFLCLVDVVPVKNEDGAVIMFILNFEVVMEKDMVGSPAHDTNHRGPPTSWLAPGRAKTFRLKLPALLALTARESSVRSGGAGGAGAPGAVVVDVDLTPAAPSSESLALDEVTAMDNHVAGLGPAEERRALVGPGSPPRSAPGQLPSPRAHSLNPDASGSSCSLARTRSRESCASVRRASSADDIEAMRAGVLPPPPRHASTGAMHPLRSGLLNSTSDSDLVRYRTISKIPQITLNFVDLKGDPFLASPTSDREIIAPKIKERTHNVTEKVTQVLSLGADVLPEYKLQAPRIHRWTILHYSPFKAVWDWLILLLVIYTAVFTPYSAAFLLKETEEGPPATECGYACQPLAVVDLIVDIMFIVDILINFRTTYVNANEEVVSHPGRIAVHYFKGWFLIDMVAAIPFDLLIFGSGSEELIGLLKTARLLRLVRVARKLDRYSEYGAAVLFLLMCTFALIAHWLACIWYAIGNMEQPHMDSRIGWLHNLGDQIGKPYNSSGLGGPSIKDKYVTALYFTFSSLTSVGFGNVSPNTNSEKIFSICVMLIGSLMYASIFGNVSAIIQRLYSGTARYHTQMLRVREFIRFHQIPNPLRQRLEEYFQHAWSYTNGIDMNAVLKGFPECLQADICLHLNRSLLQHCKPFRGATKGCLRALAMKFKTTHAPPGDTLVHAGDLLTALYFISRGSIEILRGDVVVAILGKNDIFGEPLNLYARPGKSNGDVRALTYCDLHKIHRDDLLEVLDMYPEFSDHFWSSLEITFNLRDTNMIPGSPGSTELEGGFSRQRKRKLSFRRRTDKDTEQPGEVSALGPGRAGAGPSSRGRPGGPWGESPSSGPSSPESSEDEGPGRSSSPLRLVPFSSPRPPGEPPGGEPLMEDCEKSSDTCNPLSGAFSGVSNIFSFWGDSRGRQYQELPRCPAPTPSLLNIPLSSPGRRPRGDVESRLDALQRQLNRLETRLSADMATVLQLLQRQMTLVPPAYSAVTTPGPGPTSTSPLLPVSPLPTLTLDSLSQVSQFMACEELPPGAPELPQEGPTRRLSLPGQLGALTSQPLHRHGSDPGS", "experiment": "primary screen, population patch clamp on CHO cells stably expressing hERG; higher = less effect of the substance", "units": {"hERG current change (%, negative = inhibition) at 10uM": "%"}}
{"smiles": "O=C(NC1CCN(C(=S)Nc2ccc(Cl)cc2)CC1)c1ccco1", "hERG current change (%, negative = inhibition) at 10uM": -72.8}
{"smiles": "COC(=O)c1ccc(CN2CCC(CO)(Cc3ccccc3Cl)CC2)cc1", "hERG current change (%, negative = inhibition) at 10uM": -64.8}
{"smiles": "Cc1cccc(C)c1NC(=O)CNC(=O)CN1C(=O)NC2(CCc3ccccc32)C1=O", "note": "(stereo not shown)", "hERG current change (%, negative = inhibition) at 10uM": 1.69}
{"smiles": "COc1cc(Cl)cc(C#N)c1OCC(=O)O", "hERG current change (%, negative = inhibition) at 10uM": 11}
{"smiles": "O=C(NCCO)/C(=C\\c1ccco1)NC(=O)c1ccco1", "hERG current change (%, negative = inhibition) at 10uM": 1.44}
{"smiles": "O=C(O)C1C2CCC(O2)C1C(=O)Nc1ccc(F)c(F)c1", "note": "(stereo not shown)", "hERG current change (%, negative = inhibition) at 10uM": 26.5}
{"smiles": "CCCOC(=O)c1c(NC(=O)C2C3C=CC(C3)C2C(=O)O)sc2c1CCC(C)C2", "note": "(stereo not shown)", "hERG current change (%, negative = inhibition) at 10uM": -59.3}
{"smiles": "CCN1CCC(n2nccc2NC(=O)c2ccccc2Cl)CC1", "hERG current change (%, negative = inhibition) at 10uM": -21}
{"smiles": "COc1cc(-c2nnc(COC(=O)c3ccc(C)o3)o2)cc(OC)c1OC", "hERG current change (%, negative = inhibition) at 10uM": 7.46}
{"smiles": "COc1ccc(NC(=O)c2ccc3c(c2)OCCO3)cc1OC", "hERG current change (%, negative = inhibition) at 10uM": 9.47}
{"smiles": "O=C(NNC(=O)c1cccc(O)c1)Nc1ccc([N+](=O)[O-])cc1", "hERG current change (%, negative = inhibition) at 10uM": 16.3}
{"smiles": "COc1cc(NC(=O)Cc2c(C(=O)O)n(C)c3ccccc23)cc(OC)c1OC", "hERG current change (%, negative = inhibition) at 10uM": 35}
{"smiles": "N#CCSc1nnc(COc2ccc3ccccc3c2)o1", "hERG current change (%, negative = inhibition) at 10uM": -5.89}
{"smiles": "CC(=O)c1cccc(S(=O)(=O)NCC(c2ccco2)N2CCCCC2)c1", "note": "(stereo not shown)", "hERG current change (%, negative = inhibition) at 10uM": -24.1}
{"smiles": "CN1CCN(CC(=O)Nc2nc(-c3ccccc3)cs2)CC1", "hERG current change (%, negative = inhibition) at 10uM": -40.4}
{"smiles": "CCC(CC)C(=O)c1c[nH]c(C(=O)O)c1", "hERG current change (%, negative = inhibition) at 10uM": 19.6}
{"smiles": "CCN(CC)S(=O)(=O)c1ccc(NC2CCN(Cc3ccccc3)CC2)nc1", "hERG current change (%, negative = inhibition) at 10uM": -57.9}
{"smiles": "COc1ccc(OC)c(CN2CCN(C(=O)c3cccc(S(=O)(=O)Nc4ccc(C)cc4)c3)CC2)c1", "hERG current change (%, negative = inhibition) at 10uM": -34.6}
{"smiles": "Cc1ccc2nc(N(CCCN(C)C)C(=O)c3cc4ccccc4oc3=O)sc2c1.Cl", "hERG current change (%, negative = inhibition) at 10uM": -33.7}
{"smiles": "O=[N+]([O-])c1cc(/C=N\\O)ccc1Oc1ccc(F)cc1", "hERG current change (%, negative = inhibition) at 10uM": -72.1}
{"smiles": "CCOC(=O)C1CCCN(C(=O)c2cc(S(=O)(=O)N3CCCCCC3)ccc2OC)C1", "note": "(stereo not shown)", "hERG current change (%, negative = inhibition) at 10uM": -17.4}
{"smiles": "CCn1c(SCC(=O)Nc2ccc(OC)c(OC)c2)nnc1-c1cccs1", "hERG current change (%, negative = inhibition) at 10uM": -14.1}
{"smiles": "COc1ccc(OC)c(CN2CCN(C(=O)Cc3ccccc3)CC2)c1.O=C(O)C(=O)O", "hERG current change (%, negative = inhibition) at 10uM": -4.63}
{"smiles": "COCCNC(=O)COc1ccc(Br)cc1Cl", "hERG current change (%, negative = inhibition) at 10uM": 10.4}
{"smiles": "COc1ccc(CCN(C)CCCC(C#N)(c2cc(OC)c(OC)c(OC)c2)C(C)C)cc1OC.Cl", "note": "(stereo not shown)", "hERG current change (%, negative = inhibition) at 10uM": -64.1}
